# Targets with the largest changes are over-represented here; the source holds about 21,000 in all.
# Target: PKN2_Q16513_118_LQELNAHIVVSDPEDITDCPR (UniProt Q16513)
# Test: probe-labelled cysteine peptide fold change vs DMSO (competition) (log2 fold change); higher = less target engagement (more negative = stronger competition)
# Settings: THP-1, incubation time: 4 h
# 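Further: competitive profiling in live THP-1 cells: cysteine peptides tagged with an iodoacetamide desthiobiotin (IA-DTB) probe, intensity after compound treatment relative to DMSO-treated cells.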
# UniProt Q16513, sequence (Q16513 whole entry, looked up): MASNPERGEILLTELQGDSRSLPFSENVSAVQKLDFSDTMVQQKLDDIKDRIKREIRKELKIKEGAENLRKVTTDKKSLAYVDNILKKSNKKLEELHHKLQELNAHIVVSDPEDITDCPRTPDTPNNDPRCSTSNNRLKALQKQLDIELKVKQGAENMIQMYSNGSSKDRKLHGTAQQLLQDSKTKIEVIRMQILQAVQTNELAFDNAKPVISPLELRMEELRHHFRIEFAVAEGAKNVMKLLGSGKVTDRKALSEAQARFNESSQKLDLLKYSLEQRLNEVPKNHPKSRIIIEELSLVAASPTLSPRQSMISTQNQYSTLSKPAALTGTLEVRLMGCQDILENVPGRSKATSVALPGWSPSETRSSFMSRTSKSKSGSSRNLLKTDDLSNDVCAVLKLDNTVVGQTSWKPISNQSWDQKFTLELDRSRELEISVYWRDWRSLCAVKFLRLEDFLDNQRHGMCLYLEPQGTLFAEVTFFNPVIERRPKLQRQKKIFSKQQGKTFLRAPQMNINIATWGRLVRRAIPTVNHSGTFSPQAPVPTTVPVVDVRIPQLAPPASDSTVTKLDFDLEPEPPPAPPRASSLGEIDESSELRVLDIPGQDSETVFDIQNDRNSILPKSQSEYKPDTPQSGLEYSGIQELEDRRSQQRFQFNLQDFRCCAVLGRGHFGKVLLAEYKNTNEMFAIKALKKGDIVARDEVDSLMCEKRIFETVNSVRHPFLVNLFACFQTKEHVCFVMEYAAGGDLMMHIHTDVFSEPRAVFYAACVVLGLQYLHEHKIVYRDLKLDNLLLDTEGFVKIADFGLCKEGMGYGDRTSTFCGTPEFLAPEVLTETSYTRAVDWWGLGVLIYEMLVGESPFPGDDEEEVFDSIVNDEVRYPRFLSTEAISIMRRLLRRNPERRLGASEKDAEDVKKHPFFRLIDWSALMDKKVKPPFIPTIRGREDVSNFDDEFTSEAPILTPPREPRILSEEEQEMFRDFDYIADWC
smiles,measurement,setting,value
Cc1cc(C(=O)N2CCCN(C(=O)CCl)CC2)ccc1-c1ccccc1 [compound 10],probe-labelled cysteine peptide fold change,10 µM,-0.00661
same,probe-labelled cysteine peptide fold change,50 µM,0.269
